From ChEMBL document CHEMBL3988442, “University of Dundee, Small-Polar-MMV Screening Library” (2021)
In all, about 48,000 compounds went through this assay and about 13,000 (27%) showed an effect of 50% or more. The list shows a part of the results.

These compounds were tested on Wolbachia pipientis (assay: Anti-Wolbachia Cell-Based Screen). Conditions: 5 µM.
Type: functional
Design: scale not given: in the data most compounds retested in dose-response had high values

| Structure (SMILES) | Percent Effect [%] |
| --- | --- |
| Fc1cccc(-c2n[nH]cc2-c2nc(CN3CCOCC3)no2)c1 | 25.75 |
| O=C(c1ccnnc1)N1CCC2(CCN(c3ccsc3)C2=O)C1 (configuration not stated) | 3.217 |
| CC(NCc1nnc2n1CCCC2)c1nc(C(C)(C)C)no1 (configuration not stated) | 3.435 |
| CCc1cnccc1C(=O)NC1CCN(C(=O)OC)CC1 | 94.08 |
| CC(C)NC(=O)COc1nc(C(C)(C)C)no1 | -1.58 |
| COc1ccc(-c2cc(CNc3ncnc4c3CCNCC4)no2)cc1 | 113.1 |
| O=C(c1ncccn1)N1C[C@@H]2COC[C@]2(COc2cccnc2)C1 | 108.1 |
| Cc1noc(C)c1CNc1cccc(C(=O)N2CCCC(O)C2)c1 (configuration not stated) | 6.213 |
| O=C(O)C(F)(F)F.O=C(O)c1cc(NS(=O)(=O)c2ccc(Cl)s2)ccc1N1CCOCC1 | 94.51 |
| COc1c(CNCc2cccc(Cn3cccn3)c2)c(C)nn1C | 134.9 |
| CCOc1ccc(-c2ccnc(C3CC3)n2)cc1C(=O)O | 5.09 |
| CCCc1cc(=O)[nH]c2nnc(SCC(C)=O)n12 | 15.46 |
| Cc1nn2cccnc2c1C(=O)NCc1ccccc1OCC1CC1 | 6.014 |
| Cc1cccc2c1nc(COCC(=O)O)n2-c1ccsc1 | 2.323 |
| COCCN(C)C(=O)Nc1ccn(-c2cccc(C(F)(F)F)c2)n1 | -15.63 |
| CS(=O)(=O)c1cccc(S(=O)(=O)NC(=O)CCC2CCCCC2)c1 | -13.77 |

| Structure (SMILES) | Percent Effect [%] |
| --- | --- |
| Fc1ccccc1Cc1noc(CN2CCCC(CN3CCCC3)C2)n1 (configuration not stated) | -1.357 |
| CN1CC[C@]2(CN(Cc3nccs3)C[C@H]2c2ccccc2)C1=O.O=C(O)C(F)(F)F | -12.3 |
| CC(=O)Nc1cccc(C(=O)Nc2cnc3n2CCCC3)c1 | -12.98 |
| N[C@@H](Cc1c[nH]cn1)C(=O)N1CCC(Oc2ccc(Cl)cc2)CC1 | 129.2 |
| COc1cccc(CN(C)Cc2ccccc2C#N)c1OC | -9.098 |
| CC(NC(=O)NCc1cccnc1N(C)C)c1cccs1 (configuration not stated) | 91.27 |
| NC(=O)c1ccc(N2CCCCC2)c(NC(=O)c2cncc(Br)c2)c1 | 8.346 |
| O=C(c1[nH]nc(C2CC2)c1Cl)N1CCCC1 | -9.749 |
| COC(=O)c1ccc(CNCc2cn(C)nc2C)cc1 | 100.4 |
| O=C(c1ccc(N2CCCC2)nn1)N1CCc2ccccc21 | 13.46 |
| CC(=O)CSc1nc2c(cnn2CCO)c(=O)[nH]1 | 136.9 |
| CN(C)C(=O)CN1C[C@@H]2CC[C@H](C1)N(Cc1cc(F)ccc1F)C2 | 15.49 |
| O=C(O)C(F)(F)F.c1csc(CN2C[C@@H](n3cccn3)[C@H]3OCCC[C@H]32)c1 | 9.631 |
| CC(=O)NC(C(=O)N1CCn2cncc2C1)C(C)C (configuration not stated) | 3.291 |
| CC(C)N(C)S(=O)(=O)N1CCCC1CC(=O)c1cccs1 (configuration not stated) | 9.795 |
| CC(C)C(NC(=O)c1ccc(=O)[nH]c1)c1nnc2n1CCNCC2 (configuration not stated) | 5.765 |
